Screening data: PubChem, Broad Institute
A selection: hits, their analogues and other compounds. The true share with any hit is near 2.5%.
MLL AF4-AF9 inh = blocks AF4 peptide binding to human AF9. AlphaScreen, biotin-AF4 peptide binding to FLAG-AF9. P42568. inhibition, % at 10 µM. hit rate 0.47% among 350,000. AID 651704;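 active = every replicate reaching a set inhibition limit, whatever the replicate mean, cut at about 25% in these data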
Casp6 inh = caspase-6 (human) enzyme inhibition; P55212; purified caspase-6, Z-VEID-R110 cleavage fluorescence; inhibition, % at 12.5 µM; hit rate 0.53% among 350,000;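 active = mean inhibition across replicates at least about 35%, with every replicate also reaching that limit, limit read from the data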
Target sequence (P55212 24-179 limits assumed): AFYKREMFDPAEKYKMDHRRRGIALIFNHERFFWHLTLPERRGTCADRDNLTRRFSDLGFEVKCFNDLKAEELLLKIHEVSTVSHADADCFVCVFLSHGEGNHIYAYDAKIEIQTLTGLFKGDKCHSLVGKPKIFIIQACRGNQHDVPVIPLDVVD
Target sequence (P55212 194-293 limits assumed): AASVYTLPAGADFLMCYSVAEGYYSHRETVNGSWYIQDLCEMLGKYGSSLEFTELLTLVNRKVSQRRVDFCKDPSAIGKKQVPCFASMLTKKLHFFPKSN
rRNA inh HTS = selective bacterial rRNA inhibition in E. coli | E. coli WT GFP vs humanized-ribosome RFP mutants, fluorescence, 24 h; stronger effect = lower value; DMSO median 0, no signal -100 | GFP signal change (wild-type ribosome), % (concentration not given with the values) | hit rate 1.6% among 350,000 | AID 720706;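 active = significant combined selectivity score with lowered wild-type GFP, culture density cut under 30%, mutant RFP and density less affected; inactive = any of these conditions unmet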
NSD2 HMT inh = inhibitors of human histone methyltransferase NSD2; O96028; hit rate 0.54% among 310,000; inhibition, % at 12.5 µM; NSD2 peptide methylation, AlphaScreen, 120 min; in the data active = inhibition above about 50%
RAD52 inh = blocks human RAD52 DNA annealing; P43351; recombinant RAD52 DNA annealing, FRET fluorescence; inhibition, % at 18.7 µM; hit rate 0.46% among 360,000;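 active = every replicate showing at least 50% inhibition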
Hits are given with their value; . = inactive; ? = inconclusive; / = no result shown; + = active, no number.

SMILES	MLL AF4-AF9 inh	Casp6 inh	rRNA inh HTS	NSD2 HMT inh	RAD52 inh
C[C@H]1CN([C@@H](C)CO)C(=O)c2cc(N(C)C)ccc2O[C@@H]1CN(C)Cc1ccc(-c2ccccc2)cc1	40	.	.	/	.
Cc1cccc(N2CCN(C(=O)N3CCCCC3)CC2)c1C	.	.	-36	.	.
CC(C)C(=O)Nc1ccc2c(c1)C(=O)N(C)[C@@H]1CC[C@H](CC(=O)NCCCN(C)C)O[C@@H]1CO2	/	/	.	/	/
COc1ccccc1CNC(=O)C[C@@H]1C[C@@H]2c3cc(NC(=O)Nc4ccccc4F)ccc3O[C@@H]2[C@H](CO)O1	.	.	.	/	.
O=C1CSC(=S)N1Nc1ccccc1	.	.	.	.	.
O=C(CSc1nnc(-c2ccncc2)n1Cc1ccco1)c1ccc(Cl)cc1	/	.	-20	.	.
CC(C)CNC(=S)N1CCC(c2nc(-c3ccc(F)cc3)no2)CC1	.	.	-26	.	.
CCC(=O)N1CC2(CCN(Cc3ccc(Cl)cc3)CC2)c2c([nH]c3cc(OC)ccc23)[C@H]1CO	32.2	/	.	/	/
C[C@@H]1CN([C@@H](C)CO)C(=O)c2cc(C3=CCCCC3)cnc2O[C@@H]1CN(C)Cc1ccccc1	.	.	.	/	.
O=C(COC(=O)CC12CC3CC(CC(C3)C1)C2)Nc1cccnc1Cl	.	.	-24.2	.	.
O=C(Nc1nnc(S(=O)(=O)Cc2ccc(F)cc2)s1)c1ccccc1F	.	.	-40	.	.
C[C@@H]1CCCCO[C@H](CN(C)Cc2ccc(C(F)(F)F)cc2)[C@H](C)CN([C@H](C)CO)C(=O)c2cc(N(C)C)ccc2O1	35	.	.	/	.
C[C@@H]1CCCCO[C@H](CN(C)S(C)(=O)=O)[C@H](C)CN([C@@H](C)CO)C(=O)c2cc(NC(=O)Cc3ccccc3)ccc2O1	/	/	.	/	/
CO[C@@H]1CN(C)C(=O)c2ccc(NS(C)(=O)=O)cc2OC[C@H](C)N(Cc2ccccc2)C[C@@H]1C	/	/	.	/	/
COc1ccc(CNC(=S)Nc2ccc(F)c(Cl)c2)cc1OC	.	.	-27.2	.	.
O=C1ON=C(c2ccccc2)/C1=C\c1ccco1	.	36	.	.	.
CO[C@H]1CN(C)C(=O)c2ccc(NC(C)=O)cc2OC[C@H](C)N(C(=O)c2ccncc2)C[C@H]1C	.	/	.	/	.
Fc1ccc(CNC(=S)NCc2ccc(F)cc2)cc1	.	.	-31	.	.
O=C1c2sc3nc4n(c(=O)c3c2CCC1Br)CCCCC4 (centres undefined)	/	/	/	+	/
CNC(=O)c1ccccc1NC(=O)C1CC(=O)N(C(C)C)C1 (centres undefined)	.	66	.	.	.
Cn1c2ccccc2c(=O)c2c(=O)n(Cc3ccco3)c(-c3ccc(F)cc3)nc21	.	.	-38	.	.
Cc1nc(N2CCN(c3ccccc3)CC2)nc2c1C(=O)CC(C)C2 (centres undefined)	/	.	-32.8	.	.
CCN(c1ccccc1)c1ncnc2c1cnn2-c1ccccc1	28	.	.	/	.
CN(C)c1ccc(NC(=O)Cn2cc3c(n2)CCCC3)cc1	31	.	.	/	.
CC(=O)N(C)C[C@H]1Oc2cc(-c3ccccc3C)ccc2S(=O)(=O)N([C@@H](C)CO)C[C@H]1C	.	.	.	/	.
SMILES	MLL AF4-AF9 inh	Casp6 inh	rRNA inh HTS	NSD2 HMT inh	RAD52 inh
C[C@@H]1CCCCO[C@@H](CN(C)Cc2ccc3c(c2)OCO3)[C@H](C)CN([C@@H](C)CO)C(=O)c2cc(NS(=O)(=O)c3ccccc3)ccc2O1	.	.	.	/	.
CCOc1ccc(/C=N/NC(=S)NC2CC3CC2C2C=CCC32)cc1 (centres undefined)	.	.	.	.	.
COc1ccc(N2CCN(C(=O)C3Cc4ccccc4CN3C(=O)c3ccco3)CC2)cc1 (centres undefined)	.	.	/	.	.
CC(C)NC(=O)N(C)C[C@H]1OCCCC[C@@H](C)Oc2ccc(NS(=O)(=O)c3ccc(Cl)cc3)cc2C(=O)N([C@H](C)CO)C[C@H]1C	.	.	.	/	.
C[C@H](CO)N1C[C@H](C)[C@@H](CN(C)S(C)(=O)=O)Oc2ncc(C#CC3CCCCC3)cc2C1=O	.	.	.	/	.
CC(C)Oc1cccc(C(=O)C2CCCN(C(=O)c3cc(C(F)(F)F)[nH]n3)C2)c1 (centres undefined)	.	.	-28.9	.	.
C#CCOCCOCCOCCNc1nc(N2CCN(C(=O)[C@H]([C@@H](C)CC)n3cc([C@@H](N)CC(C)C)nn3)CC2)nc(N2CCN(C(=O)[C@H](Cc3ccc(O)cc3)n3cc([C@@H](N)CC(C)C)nn3)CC2)n1	28.2	.	.	/	.
COCC(=O)N(C)C[C@H]1Oc2ncc(C#Cc3ccccc3)cc2C(=O)N([C@H](C)CO)C[C@H]1C	.	.	.	/	.
O=C(NCCCN1CCCC1=O)C1CCN(S(=O)(=O)c2ccccc2)CC1	?	.	.	.	.
C[C@H]1CN([C@@H](C)CO)C(=O)c2cccc(NS(=O)(=O)c3ccccc3)c2O[C@@H]1CN(C)Cc1ccc2c(c1)OCO2	.	.	.	/	.
COc1ccc(CNC(=O)C[C@@H]2C=C[C@H](NC(=O)CN(C)C)[C@@H](CO)O2)cc1	.	.	.	/	.
O=C(NC(=S)NNS(=O)(=O)c1ccccc1)c1ccccc1[N+](=O)[O-]	.	52	.	.	.
C/C(=N\NC(=S)Nc1cccc(C)c1)c1ccco1	36	.	.	.	.
CCOC(=O)c1c(NC(=O)CSc2nnc(-c3ccccc3)n2CC)sc(C(C)=O)c1C	/	.	-37	/	.
O=C1NC(=O)/C(=C\c2ccc(O)cc2O)S1	.	86.8	.	102.2	.
O=C(NCC[C@@H]1CC[C@@H](NS(=O)(=O)c2ccc(F)cc2)[C@H](CO)O1)c1ccccc1F	.	.	.	/	.
COC(=O)CN1C(=S)N(c2ccc(F)cc2)C(=O)C1CC(=O)Nc1ccccc1 (centres undefined)	.	.	.	.	.
Cc1ccn2c(=S)[nH]nc2c1	.	37	/	.	.
O=c1c2cc(F)ccc2[nH]c(=S)n1Cc1ccc(F)cc1	.	.	.	.	.
Oc1ccc(/C=N/NC(=S)Nc2cccnc2)cc1O	.	.	.	75.3	.
Cc1ccc(-c2ccc(C(=O)O)o2)cc1Cl	27	.	.	.	.
O=C(NC1CC1)c1cc2cc3ccccc3nc2s1	.	.	-21	.	.
N#C[C@H]1[C@@H](c2ccccc2C2=CCCCC2)[C@H](CO)N1S(=O)(=O)c1cccc(F)c1	/	/	.	/	.
C[C@H](CO)N1C[C@H](C)[C@H](CN(C)Cc2ccc3c(c2)OCO3)OCCCC[C@H](C)Oc2ccc(NS(=O)(=O)c3ccc(Cl)cc3)cc2C1=O	.	.	.	/	63
COc1ccc(NC(=O)CSc2nn3c(=O)c(C)nnc3s2)cc1	.	.	.	.	.
SMILES	MLL AF4-AF9 inh	Casp6 inh	rRNA inh HTS	NSD2 HMT inh	RAD52 inh
CCCN1/C(=C2/SC(=S)N(CC)C2=O)C=Cc2ccccc21	/	/	/	.	/
CCCNC(=O)N1CC2(CN(C(=O)Cc3cccnc3)C2)c2c([nH]c3cc(OC)ccc23)[C@H]1CO	.	.	.	/	.
COc1ccc2c3c([nH]c2c1)[C@@H](CO)N(Cc1nccs1)CC31CCN(Cc2cncnc2)CC1	.	/	.	/	50.4
CC1Sc2ccc(C(=O)Nc3ccccc3OC(F)F)cc2NC1=O (centres undefined)	.	.	-20	.	.
COc1ccc(CN2CN(S(=O)(=O)c3ccccc3)c3nc4ccccc4nc32)cc1	.	.	-25	.	.
O=C(COc1ccc(Cl)cc1)Nc1nc(-c2ccncc2)cs1	.	.	.	.	.
Oc1ccc(/C=N/Nc2ncnc3c2ncn3Cc2ccccc2)cc1O	.	.	.	72	.
CC(C)(O)C#Cc1cccc(-c2nc(C(=O)N[C@@H]3CCN(Cc4ccccc4)C3)cc3c2[C@H](CCO)N(S(=O)C(C)(C)C)C3)c1 (some centres undefined)	.	.	.	/	.
CCCN1C(=O)/C(=C2/C=Cc3ccccc3N2CC)SC1=S	26.3	.	.	.	.
O=C(COC(=O)c1ccccc1)NC1CCCC1	.	.	.	.	.
